# Compound activity deposited in PubChem by National Center for Advancing Translational Sciences (NCATS).
# BAZ2B inh: qHTS Assay for Inhibitors of BAZ2B | Bromodomain adjacent to zinc finger domain protein 2B (Homo sapiens), Q9UIF8 | AlphaScreen BAZ2B-H3K14Ac peptide displacement | Potency, µM (doses to about 114 µM), hits mostly inhibitors | actives 4.4% (n = 360,000) | AID 504333, 2011; note: nearly all actives have a fitted effect of over 60% in size
#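 BAZ2B (50 nM) with biotin-H3(5-23)K14Ac peptide (50 nM) in PBS pH 7.4, 0.01% Tween-20, preformed 30 min, then compound 30 min at room temperature; top concentration 110uM. AlphaScreen streptavidin donor/nickel chelate acceptor beads (10 ug/mL final), 20 min dark, signal read.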
# JMJD2A Tudor inh: qHTS Assay for Inhibitors of JMJD2A-Tudor Domain | Lysine-specific demethylase 4A (Homo sapiens), O75164 | actives 4.4% (n = 390,000) | AlphaScreen JMJD2A-Tudor / H3K4me3 peptide binding | Potency, µM (titrated, usually from 114 µM), usual class: inhibitors; note: nearly all actives have a fitted effect of over 50% in size
# PI5P4K alpha inh: qHTS for Inhibitors of phosphatidylinositol 5-phosphate 4-kinase (PI5P4K) | max response, % | PI5P4Kalpha enzyme, ADP-Glo luminescence, 60 min; active compounds read low | actives 1.2% (n = 330,000) | AID 652105, 2013 | Phosphatidylinositol 5-phosphate 4-kinase type-2 alpha (Homo sapiens), P48426; active = max response of -50% or lower; inconclusive = between -30% and -50%; inactive = -30% or higher; note: value at the top dose of about 77 µM
#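 Human PI5P4Kalpha with substrate in 0.038 M HEPES pH 7.4, 0.28 mM EGTA, 0.1% CHAPS, 5% DMSO; reaction started with 5 microM ATP (final), 60 min at room temperature. ADP formed read by ADP-Glo luminescence.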
# HP1b chromo inh: HTS for Inhibitors of HP1-beta Chromodomain Interactions with Methylated Histone Tails; AID 540317, 2011; AlphaScreen HP1-beta / biotin-H3K9me3 peptide binding; Potency, µM (series often up to 114 µM), most hits filed as inhibitors; actives 0.56% (n = 390,000); note: nearly all actives have a fitted effect of over 70% in size
# Target sequence (P83916 whole entry, looked up): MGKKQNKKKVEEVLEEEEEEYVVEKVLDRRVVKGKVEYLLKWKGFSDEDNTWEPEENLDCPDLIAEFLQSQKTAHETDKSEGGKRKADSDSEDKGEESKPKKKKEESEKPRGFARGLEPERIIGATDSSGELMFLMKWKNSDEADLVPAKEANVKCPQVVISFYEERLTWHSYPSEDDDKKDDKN
#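 HP1-beta protein (50 nM final) preincubated 30 min at room temperature with biotinylated H3(1-18)K9me3 peptide (50 nM) in PBS pH 7.4, 0.01% Tween-20, then compound added for 30 min. AlphaScreen streptavidin donor/nickel chelate acceptor beads (10 ug/mL final), 30 min dark, luminescence read.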
# G9a block: qHTS Assay for Inhibitors of Histone Lysine Methyltransferase G9a | Histone-lysine N-methyltransferase EHMT2 (Homo sapiens), Q96KQ7 | G9a H3K9 monomethylation, AlphaScreen, 2 h | Potency, µM (top dose mostly 102 µM), actives largely listed as inhibitors | actives 8.8% (n = 350,000); note: nearly all actives have a fitted effect of over 75% in size
# Target sequence (Q96KQ7 913-1193 limits assumed): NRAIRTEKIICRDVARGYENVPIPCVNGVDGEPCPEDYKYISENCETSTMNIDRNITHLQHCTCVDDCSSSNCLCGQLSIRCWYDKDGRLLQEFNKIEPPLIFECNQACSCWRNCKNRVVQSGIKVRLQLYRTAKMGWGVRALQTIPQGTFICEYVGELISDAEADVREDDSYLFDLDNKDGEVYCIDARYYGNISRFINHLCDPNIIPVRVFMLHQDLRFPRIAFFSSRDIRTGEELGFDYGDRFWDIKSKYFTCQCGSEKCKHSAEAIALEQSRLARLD
#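 Enzyme 20 nM + cpd, 15 min RT; add b-H3K9 pep 500 nM / SAM 20 uM; 2 h RT; anti-H3K9me1 Ab 0.5 ug/mL + SA donor / anti-rabbit acceptor beads 20 ug/mL each, 10 min; AlphaScreen read.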
# PLK1 PBD inh: qHTS for Inhibitors of PLK1-PDB (polo-like kinase 1 - polo-box domain): Primary Screen; Serine/threonine-protein kinase PLK1 (Homo sapiens), P53350; Plk1 PBD binding of FITC phosphopeptide, fluorescence polarization; actives 2.8% (n = 360,000); Potency, µM, actives largely listed as inhibitors; note: series mostly up to about 57 µM; nearly all actives have a fitted effect of over 65% in size
# Numbers stand for hits; 0 = inactive; ? = inconclusive; - = no result shown; [ ] = remark or other dose. Compounds with a hit are over-represented: about 12% of the library has one in this group of screens. Unless noted, calls come from the whole dose curve; as a rule, active = well fitted curve in the direction sought with a large enough effect; inconclusive = small, poorly fitted or top-dose-only effect, or another doubt; inactive = no such curve, though single readings can be large; an effect the other way counts as inactive or inconclusive.
SMILES,BAZ2B inh,JMJD2A Tudor inh,PI5P4K alpha inh,HP1b chromo inh,G9a block,PLK1 PBD inh
CCOc1ccccc1CNC(=O)c1ccc2nc(CCc3ccccc3)oc2c1,0,0,-,0,0,-
Cc1ccc(C)c(OCCOCCN2CC(C)OC(C)C2)c1C (stereo unspecified),25µM,1µM,0,?,13µM,0
CC(=O)Nc1ccc(S(=O)(=O)NCCc2cn3nc(C)c(C)nc3n2)cc1,0,0,0,0,8.9µM,0
CCC(C)(C)NC(=O)C(c1ccccc1Cl)N(C(=O)CCC(=O)Nc1cc(C)on1)C(C)(C)C (stereo unspecified),0,56.2µM,0,0,0,?
CCOc1ccc2[nH]c(=S)[nH]c2c1,0,45µM,0,0,?,0
CCCc1cc(=O)oc2cc(OCC(=O)NC3CC(C)(C)NC(C)(C)C3)ccc12,0,0,0,0,0,0
CCCc1cc(=O)[nH]c(SCC(=O)NC2CC2)n1,-,0,0,0,-,0
Cc1noc(C)c1COC(=O)CCCNC(=O)c1ccc(Cl)cc1,0,0,0,0,0,0
COc1ccc(N2CCN(CCCNC(=O)Cn3c(=O)c4cccn4c4ccccc43)CC2)cc1,?,0,0,?,40µM,0
CCOC(=O)Nc1sc(C)c(C)c1C(=O)OCC,0,0,0,0,0,0
COc1ccc(Cl)cc1NC(=O)CSc1nnc2[nH]c(=O)cc(-c3ccccc3)n12,0,0,-,0,0,-
CCOC1(OCC)N=C(N)C2(C#N)C(c3cccc(OC)c3OC)C12C#N (stereo unspecified),0,?,0,0,?,0
CCN(CC)C(=O)Cn1cc(C(=O)C(=O)N2CC=C(c3ccccc3)CC2)c2ccccc21,0,0,0,0,50µM,0
O=C1N=C(N2CCOCC2)S/C1=C/c1cccs1,0,0,-,0,0[12.7 µM],?
Cn1c(SCC(=O)c2ccc(F)cc2)nnc1-c1ccccc1Br,0,0,-,0,0,-
Cc1ccccc1C(=O)N1CCC(C(=O)Nc2ccc(S(=O)(=O)N3CCCC3)cc2)CC1,0,0[11.4 µM],0,0,?,11.9µM
COc1ccc2[nH]c3c(c2c1)CCN1C(=O)N([C@@H](C)C(=O)NCCc2ccc(F)cc2)C(=O)[C@]31C,?,?,0,0,50.1µM,0
Cc1nc(N)sc1-c1csc(NCc2ccccc2)n1,31.6µM,?,?,0,10µM,0
N#Cc1ccc(S(=O)(=O)N2CCC(N3CCCCC3)CC2)cc1,0,0,0,0,0,0
O=C(NC(=S)Nc1cccc(Cl)c1N1CCCCC1)c1ccco1,?,0,-,0,0,0
C#CCSc1nccc(-c2nn(-c3ccc(C)cc3)ccc2=O)n1,0,79.4µM,0,?,0[12.7 µM],26.7µM
COC(=O)C1=C(C)N(Cc2cccnc2)C(=O)/C1=C\c1sccc1C,35µM,45µM,0,35µM,-,0
O=C(CCN1CCc2ccccc2C1)c1ccc2c(c1)OCCO2,0,0,-,0,8.9µM,24µM
O=C(N/N=C(\Cc1ncc[nH]1)c1ccccc1)c1cccnc1,14.1µM,50.1µM,0,0,0,0
O=S(=O)(c1ccccc1)N1CCN(S(=O)(=O)c2ccccc2)CC1,-,0,-,0,-,-
SMILES,BAZ2B inh,JMJD2A Tudor inh,PI5P4K alpha inh,HP1b chromo inh,G9a block,PLK1 PBD inh
COc1ccc(C(=O)Oc2c(Sc3ccccc3)c(C)nn2-c2ccccc2)c(OC)c1,0,0,-,0,0,-
Cc1c(N=C2C=C(Br)C(=O)C(Br)=C2)c(=O)n(-c2ccccc2)n1C,20µM,56µM,-78,28µM,7.1µM,6.7µM
CC(=O)OCC1(C)CN(c2ccccc2)NC1=O (stereo unspecified),0,0,0,0,14µM,0
COc1ccc(N2C(=O)C3CC(C)=C(C)CC3C2=O)c(OC)c1 (stereo unspecified),0,0,0,0,0,0
O=C(O)c1ccccc1SC1CC(=O)N(c2ccc3c(c2)OCO3)C1=O (stereo unspecified),0,0,0,0,1.58µM,0
COc1ccc(Br)cc1CNCCSc1nnnn1C,0,0,0,0,56µM,0
C=CCNc1nc(-c2c(C)nc3sccn23)cs1,0,0,0,0,28µM,0
C#CCOCCOCCOCCNc1nc(N2CCN(C(=O)[C@H](CCCCN)n3cc([C@@H](N)CO)nn3)CC2)nc(N2CCN(C(=O)[C@H](Cc3cc4ccccc4[nH]3)n3cc([C@@H](N)CO)nn3)CC2)n1,22µM,-,-,-,?,-
CCN(CC(=O)Nc1ccc(NC(C)=O)cc1)CC(=O)Nc1cccc2ccccc12,-,-,0,-,-,0
CCOc1ccccc1NC(=O)CSc1cn(CC(=O)N2CCCCCC2)c2ccccc12,0,0,-,0,0,-
CCOC(=O)c1cccc2c1N[C@@H](c1ccc(F)cc1)[C@H]1CC=C[C@@H]21,?,40µM,-,?,10µM,-
O=S(=O)([O-])CCC[n+]1c(/C=C\Nc2ccccc2)oc2ccc(-c3ccccc3)cc21,79µM,-,-,-,0,-
CCOc1ccccc1-c1nc(-c2ccncc2)no1,?,0,0,0,0,0
CN1CCC(C)(C(=O)Nc2ccc3c(c2)OCCO3)C1 (stereo unspecified),-,-,0,-,-,0
COc1ccc(CNC(=O)CN2C(=O)COc3ccc(S(=O)(=O)N4CCCCCC4)cc32)cc1,0,0,-,0,0,-
Cn1nc(-c2ccccn2)nc2c(=O)n(C)c(=O)nc1-2,10µM,11µM,0,0,14µM,0
COc1cccc(Nc2ncc3nc(CCc4ccccc4)c(=O)n(Cc4cccs4)c3n2)c1,-,-,-,-,0[0.501 µM],-
O=S(=O)(NCc1nc2cccnc2n1Cc1ccccc1Cl)c1ccc2c(c1)CCCC2,0,0,-,0,0,-
COc1ccc(NS(=O)(=O)c2cccc(-c3n[nH]c(=S)n3Cc3ccccc3)c2)cc1,?,0,0,0,7.1µM,0
Cc1cc2ccccn2c1C(=O)c1cc([N+](=O)[O-])cc([N+](=O)[O-])c1,10µM,17.8µM,0,?,31.6µM,0
O=[N+]([O-])c1cc(Cl)ccc1Nc1nc(Nc2ccc(Cl)cc2[N+](=O)[O-])nc(N2CCOCC2)n1,-,0,-,0,-,-
O=[N+]([O-])c1ccccc1/C=N\Nc1nccs1,0,0,0,0,0,0
Nc1nnc(CSCc2ccc(Cl)cc2Cl)s1,0,0,0,0,?,18.9µM
COc1cc(C(=O)NC(c2ccc(Cl)cc2)c2cc(Cl)c3cccnc3c2O)cc(OC)c1OC (stereo unspecified),0,0,-,0,0,-
CC(C)c1ccc2oc(=O)cc(CN3CCN(c4ccc(F)cc4)CC3)c2c1,0,0,0,0,50µM,0
